Assay results taken from PubChem BioAssay AID1347135 (National Center for Advancing Translational Sciences (NCATS), 2019).
Some of the results follow. Records with an inconclusive call do not appear. Calls of active or inactive are those of the source. The call rests on the fitted dose curve; in most records, active means well fitted inhibition curve with a large enough effect; inconclusive means small, poorly fitted or top-dose-only effect; inactive means flat fitted curve, though single readings scatter.

Test: qHTS of pediatric cancer cell lines to identify multiple opportunities for drug repurposing: Orthogonal 3D viability screen for SK-N-SH cells
Settings: SK-N-SH 3D spheroid viability, PI/Hoechst imaging, 72 h
Source text: Drug repurposing or repositioning has been offered as a strategy for drug development in oncology programs. This approach has special potential for childhood cancers and other rare or orphan diseases, where the expected return on new drug development has been a disincentive to pharmaceuticals. […] In this project we exploit the poly-pharmacology of drugs to discover new indications via phenotypic screening of a panel of 19 well-characterized cell lines derived from solid tumors seen in children and adolescents. The goal is to identify approved drugs with previously unrecognized anticancer properties that has the potential to reveal new mechanisms and biological processes involved in carcinogenesis or drug resistance. We employed a titration-based paradigm (quantitative high-throughput screening or qHTS), where all compounds were tested at multiple concentrations for their effect on cell viability. Concentration-response curves (CRCs) were derived directly from the primary screen, and both potency and efficacy values were used to identify compounds with robust bioactivity profiles. […] These two assays will be used to validate active compounds and assess the correlation of compound's potency in 2D vs 3D cultures on selected cell lines. Assay Submitter: Nathalia J. Martinez, National Center for Advancing Translational Sciences, National Institutes of Health, Rockville, MD, USA; email: natalia.martinez@nih.gov Shen, M et al. Quantitative high-throughput phenotypic screening of pediatric cancer cell lines identifies multiple opportunities for drug repurposing. Oncotarget 2017 Dec 19;9(4):4758-4772. PMID 29435139.
The cells were obtained from University of North Carolina (UNC), Pediatric Preclinical Testing Program (PPT), and Coriell Institute (CI). qHTS viability in 3D culture: Cells were assayed in phenol red-free growth media at a density of 1,000 cells/well, with the exception of Daoy, and SH-N-SH which were assayed at 1,500 cells/ well. Thirty muL of cells were dispensed into 384-well, ULA, round bottom plates (Corning) using a Multidrop dispenser. Plates were spun down at 1,000 rpm for 1 min and incubated at 37 degrees C, 5% CO2, under a humidified atmosphere for either 24 (Daoy) or 48 hours (all other cell lines) to allow spheroid formation. Ninety-two nanoliter of compounds and controls (neutral control DMSO or positive control bortezomib at final concentrations of 0.5 µM) were subsequently transferred via GNF Pintool. Plates were sealed using a breathable seal (Diversified Biotech, Dedham, MA) and incubated for 72 hours at 37 degrees C. Spheroid viability was first determined by high-content imaging using Hoechst 33342 and Propidium Iodide (PI, ThermoFisher Scientific), followed by addition of CellTiter-Glo 3D (Promega). Specifically, 3 µL/well of PBS containing a 1:500 dilution of both dyes was dispensed using Multidrop. Dyes were incubated for 1 hour before imaging using the Celigo Image Cytometer. Then, 20 µl of CellTiter-Glo 3D were added per well. Plates were incubated for 30 min at RT on a VWR microplate shaker (300 rpm) and analyzed for luminescence intensity using a ViewLux High-throughput CCD imager equipped with clear filters. Image analysis was done using the Celigo Tumorsphere 1+2+3 application software as previously described. […] The data were exported to Excel, and the average fluorescent intensities were used to calculate the ratio of PI over Hoechst, which was used to quantify viability. […]

| Structure (SMILES) | Potency |
| --- | --- |
| CC(NCc1ccc2c(c1)nc(NC(=O)c1ccc(-c3cn[nH]c3)s1)n2CC(C)(C)O)C(C)(C)C (stereo not given) | 204 nM (active) |
| CC[C@]1(O)C[C@@H]2CN(CCc3c([nH]c4ccccc34)[C@@](C(=O)OC)(c3cc4c(cc3OC)N(C)[C@H]3[C@@](O)(C(=O)OC)[C@H](OC(C)=O)[C@]5(CC)C=CCN6CC[C@]43[C@@H]65)C2)C1 | 90.9 nM (active) |
| CC[C@H]1CN2CCc3cc(OC)c(OC)cc3[C@@H]2C[C@@H]1C[C@H]1NCCc2cc(OC)c(OC)cc21 | 72.2 nM (active) |
| COC(=O)Nc1nc2ccc(Sc3ccccc3)cc2[nH]1 | 1620 nM (active) |
| CC1(C)O[C@@H]2C[C@@H]3[C@H]4C[C@@H](F)C5=CC(=O)C=C[C@]5(C)[C@@]4(F)[C@@H](O)C[C@]3(C)[C@]2(C(=O)CO)O1 | 456 nM (active) |
